An excerpt weighted towards active compounds, which were near 3.5% of everything screened.
GPR151 activ = activators of human GPR151; hit rate 1% among 650,000; Q8TDV0; activation, % at 11.2 µM; AID 1508602; PathHunter beta-arrestin GPR151 cells, luminescence; in the data active = activation above about 4.9%;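 note: 0% = median of compound wells and 100% = cells with positive control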
Target sequence (Q8TDV0 whole entry, looked up): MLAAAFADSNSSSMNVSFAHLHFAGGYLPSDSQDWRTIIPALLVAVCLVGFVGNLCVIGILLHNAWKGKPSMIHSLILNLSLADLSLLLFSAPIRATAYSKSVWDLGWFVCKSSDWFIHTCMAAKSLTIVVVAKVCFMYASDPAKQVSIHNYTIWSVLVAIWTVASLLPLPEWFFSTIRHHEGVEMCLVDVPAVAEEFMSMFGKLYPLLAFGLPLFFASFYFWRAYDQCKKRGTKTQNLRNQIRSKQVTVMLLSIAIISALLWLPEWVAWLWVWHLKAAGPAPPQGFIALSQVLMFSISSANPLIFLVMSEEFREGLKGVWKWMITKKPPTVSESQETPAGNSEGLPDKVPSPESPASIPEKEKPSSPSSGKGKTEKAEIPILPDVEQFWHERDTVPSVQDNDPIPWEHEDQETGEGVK
TEAD-YAP inh = TEAD-YAP interaction inhibition; HEK-TIYL cells, TEAD-Gal4/YAP UAS-luciferase luminescence; inhibition, % at 9.12 µM; hit rate 1.4% among 640,000; AID 1259422; in the data active = inhibition above about 32%;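 note: 0% = median of test compound wells and 100% = reference inhibitor wells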
FBW7 activator = human FBW7 E3 ligase activation, primary screen | Q969H0 | normalized activity (activation), % at 26.1 µM | hit rate 0.13% among 650,000 | AlphaScreen FBW7–phospho-cyclin E peptide binding, activator screen; in the data active = normalized activity above about 1.9%;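 note: purified mutant Fbw7 with reduced substrate affinity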
MITF primary = inhibitors of human MITF. O75030. AlphaScreen MITF homodimerization, bead proximity signal. inhibition, % at 2.6 µM. hit rate 0.91% among 650,000. AID 1259374; in the data active = inhibition above about 50%;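 note: 0% = vehicle wells with protein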
GPR151 confirm = confirmation of human GPR151 activators | shares compounds with GPR151 activ | GPR151 PathHunter beta-arrestin cells, luminescence, 90 min; % of EA-reagent control over plate median | activation, % at 11.2 µM | 6,700 tested, under 10 active;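 active = mean percent activation across replicates above the confirmation screen cutoff of 4.91%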
GPR119 counter = counter-screen for GPR151 activators: effect on human GPR119; shares compounds with GPR151 activ; GPR119 PathHunter beta-arrestin cells, luminescence, 90 min; 0 = compound-well median, 100 = enzyme-acceptor control; activation, % at 11.2 µM; hit rate 0.3% among 6,700;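 active = mean percent activation in the counterscreen above 29.09%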;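 note: counterscreen on off-target GPR119 to flag nonselective hits from the GPR151 activator screen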
Starred values were filed as active, the others as inactive; / = no result given.

SMILES | GPR151 activ | TEAD-YAP inh | FBW7 activator | MITF primary | GPR151 confirm | GPR119 counter
O=C(c1cccnc1)N1CCN(Cc2ccc([N+](=O)[O-])cc2)CC1 | 0 | 1 | 0 | -14 | / | /
CCC1CCCCN1S(=O)(=O)c1cc(OC)c(Cl)cc1OC (configuration not stated) | 5.6* | -2 | 0 | 3 | 0 | 7
O=C1/C(=C/c2cccnc2)CC/C1=C\c1cccnc1 | 6.5* | 16 | 0 | 1 | 1 | 4
COc1ccc(Cl)cc1NC(=O)CSc1nccn1-c1ccccc1C | 5.2* | -2 | 0 | -1 | -1 | -13
CCc1ccccc1NC(=O)C(=O)NCCOC | 0 | 8 | 0 | -25 | / | /
Cc1ccc(NCCNS(=O)(=O)c2cc(C)c(C)cc2C)nn1 | 8.4* | 2 | 1 | 9 | 0 | 3
O=C(N/N=C/c1ccncc1)c1cc(-c2ccc(Br)cc2)n[nH]1 | 5.8* | -10 | 0 | 7 | 0 | -2
O=C(COc1ccccc1)Nc1nccs1 | -10 | -3 | 0 | 9 | / | /
COc1ccc(C(=O)Nc2cc(Cl)ccc2O)cc1Cl | 0 | 4 | 0 | 19 | / | /
O=C(N/N=C/c1ccc(F)cc1)c1ccccc1[N+](=O)[O-] | 7.0* | 4 | 0 | 8 | -1 | -8
Cc1cc(NC(=O)Cn2cnc([N+](=O)[O-])n2)nn1CC(=O)NCc1ccco1 | 5.5* | 1 | 0 | 0 | -1 | -11
C/C(=N\Nc1ccc([N+](=O)[O-])cc1[N+](=O)[O-])c1ccc(F)cc1 | -1 | -20 | 1 | 14 | / | /
CCN1CCN(CCOc2ccccc2-c2ccccc2)CC1 | -2 | 7 | 0 | 44 | / | /
CCOc1cc(/C=N/N=C2\NC(=O)C(CC(=O)O)S2)ccc1OCc1ccccc1 (configuration not stated) | 1 | -3 | 0 | 19 | / | /
COCCCNCCCOc1c(C)cccc1C(C)(C)C | 0 | 2 | 0 | 34 | / | /
CCC1CCCCN1c1ncnc(N)c1[N+](=O)[O-] (configuration not stated) | 2 | 30 | 0 | 14 | / | /
CS(=O)(=O)Nc1ccccc1Oc1ccccc1 | 7.9* | -1 | 0 | 2 | 0 | -4
O=C1CN(c2ccc(Cl)cc2)S(=O)(=O)c2ccccc2N1 | 5.6* | -6 | 0 | 2 | 1 | -3
Cc1ccc(C(=O)NN=C2CCC(C)CC2)cc1 (configuration not stated) | 8.1* | -17 | 0 | 10 | 2 | -9
O=C(COc1ccc2oc3c(c2c1)CCCC3)OCc1ccccn1 | 0 | 3 | 0 | 4 | / | /
O=C(NCCCN1CCOCC1)/C(=C/c1ccc(-c2cccc(C(F)(F)F)c2)o1)NC(=O)c1ccc(Cl)cc1 | 9.4* | -5 | 0 | -4 | 2 | 24
O=C(Nc1nc2n(n1)C(c1ccc(F)cc1)CC(c1ccccc1)N2)c1cccnc1 (configuration not stated) | 5.7* | 13 | 0 | 3 | 0 | 4
Fc1ccccc1CSc1nnc(-c2cnccn2)n1Cc1ccco1 | 9.9* | -34 | 0 | 3 | 0 | 20
NC(=O)C1CCN(CC(=O)Nc2ccc(N3CCOCC3)cc2)CC1 | 5.9* | 9 | 0 | 2 | 0 | 7
Cc1ccc(C2=C/C(=C/c3ccc4c(c3)OCO4)C(=O)O2)cc1 | 0 | 10 | 0 | 1 | / | /
CCOC(=O)C(=CNc1cc(Cl)ccc1OC)C(=O)OCC | 0 | 10 | 1 | 38 | / | /
O=C(Nc1cc(Cl)ccc1O)c1cnn2c(C(F)(F)F)cc(-c3ccc(F)cc3)nc12 | 0 | -3 | 0 | -5 | / | /
CCn1c2ccccc2c2cc(CN3CCN(Cc4ccc(OC)c(OC)c4OC)CC3)ccc21 | -1 | -3 | 0 | 42 | / | /
CCC(C)CNC(=O)CCc1nnc(CCCCc2ccccc2)o1 (configuration not stated) | 0 | -5 | 0 | 10 | / | /
